For ten molecules, growth inhibition results are on record in PubChem BioAssay (NCI).

Compounds without any hit were thinned out: in the full panel of roughly 79,000, 15% have a hit. A number with no mark means an inactive call. Calls of active or inactive are those of the source. Rule as the data show it: active = growth inhibition above about 70%; inactive = the rest.

Test [1] is described as follows: NCI Yeast Anticancer Drug Screen. Data for the rad50 strain (AID 155).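 Also: 0% = growth of vehicle-only cultures of the same strain.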 The conditions noted are these: S. cerevisiae rad50 strain growth inhibition, hits give high values. In outline: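 Compounds were tested on a yeast strain with an engineered DNA damage repair alteration; the reported value is growth inhibition normalised to vehicle treatment.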
Test [2] is described as follows: NCI Yeast Anticancer Drug Screen. Data for the mec2-1 strain (AID 157). The conditions noted are these: S. cerevisiae mec2-1 strain, hits give high values. In short, it runs like this:
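Strain: mec2-1 (DNA repair/cell cycle alteration). Compound exposure, then growth measured; inhibition expressed relative to vehicle.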

Test [3] in a line: NCI Yeast Anticancer Drug Screen. Data for the sgs1 mgt1 strain (AID 161).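 Also: 0% = growth of cultures given vehicle only.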 The conditions noted are these: S. cerevisiae sgs1 mgt1 strain, hits give high values. In short, it runs like this: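 Genetically altered yeast, compound exposure, growth inhibition relative to vehicle.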
The nature of test [4]: NCI Yeast Anticancer Drug Screen. Data for the cln2 rad14 strain (AID 165).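 Also: 0% = growth equal to vehicle treated cultures.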 The conditions noted are these: S. cerevisiae cln2 rad14 strain, hits give high values. In short, it runs like this: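 Compounds are applied to the cln2 rad14 yeast strain, and growth is then compared with that of vehicle-treated cultures to give inhibition.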
The nature of test [5]: NCI Yeast Anticancer Drug Screen. Data for the bub3 strain (AID 167). The following applies: S. cerevisiae bub3 mutant strain, hits give high values. In short, it runs like this:
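Growth of a checkpoint-deficient yeast mutant is measured after compound exposure. Values represent inhibition relative to vehicle.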

Test [6] in a line: NCI Yeast Anticancer Drug Screen. Data for the mlh1 rad18 strain (AID 175). The conditions noted are these: S. cerevisiae mlh1 rad18 strain growth inhibition, hits give high values. In outline:
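Read-out is yeast growth inhibition, calculated against vehicle-only controls. The compound was applied to a strain engineered with DNA damage repair alterations.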

Setting [7] is: at 5.0 µM (retest, dose inferred, filed as 0.5).
Where [8] appears, read: at 50.0 µM (retest, dose inferred, filed as 5.0).

For `O=C1C(Cl)=C(N2CCN(C3=C(Cl)C(=O)c4ccccc4C3=O)CC2)C(=O)c2ccccc21`, the growth inhibition in test [1] (setting [7]) was 26%; in test [1] (setting [8]) it was 98% (active); in test [1] (at 50.0 µM) it was 84.4% (active); in test [2] (setting [7]) it was 8%; in test [2] (setting [8]), 99% (active); in test [2] (at 50.0 µM), 87.8% (active). For the same molecule, the growth inhibition is 44% in test [3] (setting [7]); 99% (active) in test [3] (setting [8]); 88.7% (active) in test [3] (at 50.0 µM); 14% in test [4] (setting [7]); 98% (active) in test [4] (setting [8]); 87.8% (active) in test [4] (at 50.0 µM). Further, the growth inhibition was 39% in test [5] (setting [7]); 98% (active) in test [5] (setting [8]); 87.9% (active) in test [5] (at 50.0 µM); 26% in test [6] (setting [7]); 98% (active) in test [6] (setting [8]).

As for `Cc1n(CC(C)C)c2c([n+]1C)C(=O)c1ccccc1C2=O`, the growth inhibition in test [1] (setting [7]) was 34%; in test [1] (setting [8]) it was 98% (active); in test [1] (at 50.0 µM), 85% (active); in test [2] (setting [7]) it was 44%; in test [2] (setting [8]), 99% (active); in test [2] (at 50.0 µM) it was 90.4% (active). Besides, the growth inhibition in test [3] (setting [7]) is 44%; in test [3] (setting [8]), 99% (active); in test [3] (at 50.0 µM) it was 91% (active); in test [4] (setting [7]) it was 21%; in test [4] (setting [8]), 95% (active); in test [4] (at 50.0 µM), 89% (active). The growth inhibition is 60% in test [5] (setting [7]); 99% (active) in test [5] (setting [8]); 89.5% (active) in test [5] (at 50.0 µM); 68% in test [6] (setting [7]); 98% (active) in test [6] (setting [8]).

For the molecule `Cc1nc2c(nc1C)C(=O)c1ccccc1C2=O`, the growth inhibition in test [1] (setting [7]) was 19%; in test [1] (setting [8]), 98% (active); in test [1] (at 50.0 µM), 85.9% (active); in test [2] (setting [7]), 14%; in test [2] (setting [8]), 99% (active); in test [2] (at 50.0 µM) it was 82.4% (active). Moreover, the growth inhibition in test [3] (setting [7]) is 22%; in test [3] (setting [8]), 97% (active); in test [3] (at 50.0 µM) it was 71.4% (active); in test [4] (setting [7]), 11%; in test [4] (setting [8]) it was 91% (active); in test [4] (at 50.0 µM) it was 31.9%. Also, the growth inhibition in test [5] (setting [7]) was 30%; in test [5] (setting [8]), 99% (active); in test [5] (at 50.0 µM) it was 67.3%; in test [6] (setting [7]), 27%; in test [6] (setting [8]), 99% (active).

As for `O=C1c2cc3c(cc2CC12Cc1ccccc1C2)CCC3`, the growth inhibition in test [1] (setting [7]) is 23%; in test [1] (setting [8]), 21%; in test [1] (at 50.0 µM) it was 20%; in test [2] (setting [7]), 15%; in test [2] (setting [8]) it was 15%; in test [2] (at 50.0 µM) it was 2.25%. The growth inhibition in test [3] (setting [7]) is 22%; in test [3] (setting [8]) it was 54%; in test [3] (at 50.0 µM), 46.9%; in test [4] (setting [7]), 10%; in test [4] (setting [8]), 16%; in test [4] (at 50.0 µM), 16.8%. The growth inhibition in test [5] (setting [7]) was 24%; in test [5] (setting [8]), 51%; in test [5] (at 50.0 µM), 50%; in test [6] (setting [7]), 19%; in test [6] (setting [8]), 23%; in test [6] (at 50.0 µM), 17.4%.

`C[C@H](CCC(=O)O)[C@H]1CC[C@H]2[C@@H]3[C@H](O)C[C@@H]4C[C@H](O)CC[C@]4(C)[C@H]3CC[C@]12C`: the growth inhibition in test [1] (setting [7]) was 24%; in test [1] (setting [8]) it was 94% (active); in test [1] (at 50.0 µM), 90% (active); in test [2] (setting [7]), -14%; in test [2] (setting [8]) it was 96% (active); in test [2] (at 50.0 µM), 91.3% (active). Moreover, the growth inhibition in test [3] (setting [7]) is 9%; in test [3] (setting [8]), 96% (active); in test [3] (at 50.0 µM), 92.3% (active); in test [4] (setting [7]) it was 19%; in test [4] (setting [8]), 96% (active); in test [4] (at 50.0 µM) it was 90.2% (active). Further, the growth inhibition in test [5] (setting [7]) was -3%; in test [5] (setting [8]), 98% (active); in test [5] (at 50.0 µM) it was 90.5% (active); in test [6] (setting [7]), 6%; in test [6] (setting [8]), 97% (active); in test [6] (at 50.0 µM), 90.2% (active).

Consider `CC[C@@]1(OC(=O)C(N)CCCCN)C(=O)OCc2c1cc1n(c2=O)Cc2cc3ccccc3nc2-1` (stereo partly drawn), for which the growth inhibition in test [1] (setting [7]) is 92% (active); in test [1] (setting [8]), 95% (active); in test [1] (at 50.0 µM) it was 80.3% (active); in test [2] (setting [7]), 44%; in test [2] (setting [8]), 96% (active); in test [2] (at 50.0 µM), 83.9% (active). Further, the growth inhibition in test [3] (setting [7]) is 18%; in test [3] (setting [8]), -11%; in test [3] (at 50.0 µM), 77.1% (active); in test [4] (setting [7]), 13%; in test [4] (setting [8]) it was -36%; in test [4] (at 50.0 µM) it was 45.5%. The growth inhibition in test [5] (setting [7]) was 22%; in test [5] (setting [8]), 30%; in test [5] (at 50.0 µM), 64.1%; in test [6] (setting [7]), 48%; in test [6] (setting [8]), 91% (active).

Take `CCCCCCCCCCS(=O)CC(CO)NC(=O)/C=C/c1c(C)[nH]c(=O)[nH]c1=O` (stereo not drawn): the growth inhibition is 35% in test [1] (setting [7]); 93% (active) in test [1] (setting [8]); 86.2% (active) in test [1] (at 50.0 µM); 20% in test [2] (setting [7]); 94% (active) in test [2] (setting [8]); 89.8% (active) in test [2] (at 50.0 µM). Besides, the growth inhibition in test [3] (setting [7]) was 68%; in test [3] (setting [8]) it was 98% (active); in test [3] (at 50.0 µM), 88.7% (active); in test [4] (setting [7]) it was 34%; in test [4] (setting [8]) it was 89% (active); in test [4] (at 50.0 µM) it was 84.2% (active). Besides, the growth inhibition in test [5] (setting [7]) was 50%; in test [5] (setting [8]), 96% (active); in test [5] (at 50.0 µM) it was 88.3% (active); in test [6] (setting [7]), 53%; in test [6] (setting [8]), 92% (active).

Consider `CC1(O)Cc2c(O)c3c(c(O)c2CC1O)C(=O)C=CC3=O` (stereo not drawn), for which the growth inhibition in test [1] (setting [7]) is 9%; in test [1] (setting [8]), 51%; in test [1] (at 50.0 µM), 72.2% (active); in test [2] (setting [7]) it was 6%; in test [2] (setting [8]), 46%; in test [2] (at 50.0 µM), 69.2%. In addition, the growth inhibition is 4% in test [3] (setting [7]); 43% in test [3] (setting [8]); 26.5% in test [3] (at 50.0 µM); 7% in test [4] (setting [7]); 37% in test [4] (setting [8]); 14.9% in test [4] (at 50.0 µM). Also, the growth inhibition is 1% in test [5] (setting [7]); 56% in test [5] (setting [8]); 24.2% in test [5] (at 50.0 µM); 9% in test [6] (setting [7]); 70% (active) in test [6] (setting [8]).

With `C/C(=N\NC(=S)N1CCN(c2ccccn2)CC1)c1nccs1`, the growth inhibition in test [1] (setting [7]) was 23%; in test [1] (setting [8]) it was 98% (active); in test [1] (at 50.0 µM), 86.5% (active); in test [2] (setting [7]), 43%; in test [2] (setting [8]), 99% (active); in test [2] (at 50.0 µM), 91.6% (active). Also, the growth inhibition in test [3] (setting [7]) was 43%; in test [3] (setting [8]), 99% (active); in test [3] (at 50.0 µM) it was 90.8% (active); in test [4] (setting [7]), 52%; in test [4] (setting [8]), 98% (active); in test [4] (at 50.0 µM), 89.5% (active). The growth inhibition in test [5] (setting [7]) is 73% (active); in test [5] (setting [8]) it was 99% (active); in test [5] (at 50.0 µM) it was 87.3% (active); in test [6] (setting [7]), 38%; in test [6] (setting [8]), 99% (active).

As for `CC(=O)OCC(=O)[C@H]1CC[C@H]2[C@@H]3CC=C4C[C@@H](O)CC[C@]4(C)[C@H]3CC[C@]12C`, the growth inhibition was 54% in test [1] (setting [7]); 91% (active) in test [1] (setting [8]); 89.8% (active) in test [1] (at 50.0 µM); 33% in test [2] (setting [7]); 91% (active) in test [2] (setting [8]); -5.65% in test [2] (at 50.0 µM). Further, the growth inhibition in test [3] (setting [7]) is 60%; in test [3] (setting [8]) it was 94% (active); in test [3] (at 50.0 µM), 48.5%; in test [4] (setting [7]), 18%; in test [4] (setting [8]), 95% (active); in test [4] (at 50.0 µM), 55.8%. Moreover, the growth inhibition is 23% in test [5] (setting [7]); 91% (active) in test [5] (setting [8]); -17.4% in test [5] (at 50.0 µM); 65% in test [6] (setting [7]); 95% (active) in test [6] (setting [8]); 81.1% (active) in test [6] (at 50.0 µM).
